HEK293 tox – HEK 293 cell cytotoxicity; HEK 293 viability, ATP luminescence (CellTiter-Glo), 48-72 h; Potency, µM (highest dose often 115 µM), without a hit: at the top dose activity change, negative = cytotoxicity, usual class: inhibitors; hit rate 6.6% among 94,000; note: nearly all actives have a fitted effect of over 60% in size
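ATP-coupled CellTiter-Glo luminescence served as viability read-out, recorded 10 min after reagent addition at room temperature. HEK 293 cells, 250 cells/well, had been incubated with pintool-transferred compound for 48 or 72 hr at 37 degree Celsius.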
GPT2 inh – inhibitors of human GPT2 alanine aminotransferase; Q8TD30; Recombinant GPT2, coupled pyruvate oxidase/HRP Amplex Red fluorescence; Potency, µM (titrated, usually from 57.7 µM), without a hit: at the top dose activity change, negative = inhibition, hits mostly inhibitors; hit rate 0.25% among 100,000; note: nearly all actives have a fitted effect of over 60% in size
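Fluorescence read-out: pyruvate from GPT2 turnover coupled to pyruvate oxidase, HRP and Amplex Red (0.2mM ThPP, 0.2U/mL PO and HRP, 50uM Amplex final). Substrates 250uM a-KG, 2mM L-alanine; enzyme 10ng/uL; 30 min RT.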
3T3 cytotox – NIH 3T3 cell cytotoxicity. NIH 3T3 viability, CellTiter-Glo ATP luminescence, 48-72 h. Potency, µM (top dose mostly 96.7 µM), for inactives: top-dose activity change, negative = cytotoxicity, actives largely listed as inhibitors. hit rate 4.3% among 94,000. AID 1345082; note: nearly all actives have a fitted effect of over 55% in size
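Luminescent ATP readout (CellTiter-Glo, 10 min RT) after 48 or 72 hr compound exposure of NIH 3T3 cells seeded at 400 cells/well in 1536-well format; quantitative HTS.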
NPR1 antag – human Npr1 receptor antagonism; AID 1347048; Potency, µM (series often up to 46.3 µM), without a hit: at the top dose activity change, negative = inhibition, usual class: inhibitors; hit rate 1.6% among 76,000; HEK293 hNpr1 GloSensor cGMP, ANP-stimulated luminescence; calls by dose curve; note: nearly all actives have a fitted effect of over 60% in size
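Compound pre-incubated 30 min at room temperature on GloSensor-loaded HEK293 cells stably carrying hNpr1 and the pGS-40F cGMP biosensor. Stimulation uses hNppA at 0.1 nM final; luminescence is taken at baseline and 20 min post-agonist.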
FLuc inh – blocks purified firefly luciferase enzyme activity | purified P. pyralis luciferase, luminescence, biochemical | Potency, µM (top dose mostly 115 µM), hits mostly inhibitors | hit rate 2.5% among 76,000; note: nearly all actives have a fitted effect of over 65% in size
Target sequence (P08659 whole entry, looked up): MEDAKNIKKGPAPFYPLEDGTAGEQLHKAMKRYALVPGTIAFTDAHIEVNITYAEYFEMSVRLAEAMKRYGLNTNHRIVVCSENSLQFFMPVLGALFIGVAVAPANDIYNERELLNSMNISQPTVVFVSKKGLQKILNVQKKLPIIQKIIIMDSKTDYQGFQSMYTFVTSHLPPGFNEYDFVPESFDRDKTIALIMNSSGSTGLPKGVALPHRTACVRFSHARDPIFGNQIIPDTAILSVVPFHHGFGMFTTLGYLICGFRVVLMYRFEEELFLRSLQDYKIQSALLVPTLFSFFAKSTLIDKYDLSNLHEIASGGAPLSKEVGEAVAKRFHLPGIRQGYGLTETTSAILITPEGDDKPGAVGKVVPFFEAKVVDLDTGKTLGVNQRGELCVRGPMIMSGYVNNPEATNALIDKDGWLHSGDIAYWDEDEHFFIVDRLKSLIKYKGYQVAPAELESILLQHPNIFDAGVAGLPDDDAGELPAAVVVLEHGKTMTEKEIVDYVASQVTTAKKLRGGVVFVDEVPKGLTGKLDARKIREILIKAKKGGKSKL
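Luminescence read by CCD imaging after purified firefly luciferase (10nM final) was added to substrate buffer holding 10uM D-luciferin and 10uM ATP, pH 7.5, pre-dosed with compound.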
Starred values were filed as active, the others as inactive; i = inactive; ? = inconclusive; . = not tested or not shown; [ ] = another dose, or the depositor's remark. Most compounds without a hit are left out; they make up all but 10% or so of the library. Unless noted, calls come from the whole dose curve; as a rule, active = well fitted curve in the direction sought with a large enough effect; inconclusive = small, poorly fitted or top-dose-only effect, or another doubt; inactive = no such curve, though single readings can be large; an effect the other way counts as inactive or inconclusive. % is set by controls: 0 for no effect and ±100 for the full control effect; potency is the fitted concentration of half-maximal effect.

SMILES	HEK293 tox	GPT2 inh	3T3 cytotox	NPR1 antag	FLuc inh
Clc1cccc(CN2CC[C@H](c3nc4ccccc4o3)C2)c1	?	i	-20%[174 µM]	-7%[70.6 µM]	i
CCn1cc(S(=O)(=O)N2CC3(CCCCC3)CC2COc2ccc(OC)cc2)cn1 (stereo not drawn)	32µM*	i	?	.	.
C[C@@]12CO[C@H](c3ccccc3)C[C@@H]1C[C@@H](N1CCN(Cc3ccc(F)cc3)CC1)C2	?	.	-37%	.	.
CC(C)CCN1CCC(Cc2ccc(C(=O)NC3CC3)cc2)CC1	?	i	?	-3%	i
O=C(Nc1ccc(Oc2ccccc2)cc1)O[C@@H]1CO[C@H]2[C@@H]1OC[C@@H]2NC(=O)c1ccccn1	?	2%	?	11µM*	?
O=C(NC1CCCCC1)N1Cc2[nH]cnc2C[C@H]1c1nc(-c2ccc3ccccc3c2)no1	-5%	i	1%	0%	25µM*
COc1ccc(C(=O)Nc2ccc([C@H]3OCC(=O)N(Cc4ccncc4)[C@@H]3CO)cc2)cc1OC	i	-2%	89µM*	0%	i
c1ccc(CCn2cnc3cccnc32)cc1	-26%[230 µM]	-8%[88.5 µM]	-29%[174 µM]	-2%[70.6 µM]	40µM*
O=C(CNC(=O)c1ccc(-c2cccc(C(F)(F)F)c2)cc1)NCc1ccccc1	?	i	?	.	.
Cc1ccc(S(=O)(=O)N[C@H]2CO[C@H]3[C@@H]2OC[C@H]3O)cc1	1%[172 µM]	i	0%[174 µM]	1%[70.6 µM]	i
CC1=NS(=O)(=O)N(Cc2ccc(F)c(F)c2)C=C1C(=O)O	-12%	i	-10%	-7%	i
CC1=C[C@@H](CNCc2cccnc2)[C@H](C(C)C)C[C@H]1Cc1nnc(-c2ccc([N+](=O)[O-])cc2)o1	11µM*	i	32µM*	?	i
CC(C)(C)OC(=O)N1CC(Nc2cccc(C(F)(F)F)c2)C1	?	-19%	?	.	.
COc1cccc(CC(=O)N2CCC(CC3CC3)(NS(C)(=O)=O)CC2)c1	0%	i	-23%	.	.
CCN1c2cc(C(=O)Nc3cc(C)cc(C)c3)ccc2C(=O)N2CCCCC21 (stereo not drawn)	28µM*	i	?	-4%	i
COc1ccc(-c2noc(-c3cccn3CC(=O)NCCC3=CCCCC3)n2)cc1F	-1%	4%	-6%	-1%	i
COc1ccc(C2=NOC3(CCN(Cc4ccc(F)cc4)C3)C2)cc1 (stereo not drawn)	79µM*	i	?	?	i
C#CCNC(=O)C1CCCN1Cc1ccc(-c2cc(C)cc(C)c2)cc1 (stereo not drawn)	45µM*	-3%	?	.	.
O=C(NCC(F)(F)F)c1cc(-c2cccc(C(F)(F)F)c2)c2cccn2n1	35µM*	i	?	.	.
CC1=C[C@@H](CN2CCN(c3ncccn3)CC2)[C@H](C(C)C)C[C@H]1Cc1nnc(-c2ccc(N(C)C)cc2)o1	28µM*	-19%	?	-20%	i
Cc1noc(C)c1CN1CCc2nc(C(=O)NCc3ccccc3)oc2CC1	?	-8%[88.5 µM]	-34%[138 µM]	-14%[70.6 µM]	i
Cc1cccc(-c2nc3ccc(C(=O)NCc4ccccc4F)cc3o2)n1	100µM*	0%[88.5 µM]	?	.	.
Cc1noc(C)c1C(=O)N1CC(N2C(=O)c3c(c(C)nn3-c3ccccc3)C2C2CC2)C1 (stereo not drawn)	?	.	-18%	.	.
CC(C)C[C@@H]1N[C@H](C(=O)NCc2cccs2)Cc2cn(CC3CC3)c3cccc1c23	63µM*	-4%[88.5 µM]	71µM*	-18%[70.6 µM]	i
O=C1NCc2ccccc2CC12CCCCN2Cc1ccccc1F (stereo not drawn)	?	i	?	.	.
SMILES	HEK293 tox	GPT2 inh	3T3 cytotox	NPR1 antag	FLuc inh
CCC(=O)N1Cc2ccccc2CC2(CCN(CC3CCOCC3)C2)C1 (stereo not drawn)	-21%	?	-29%	.	.
COc1ccc(-c2cc(N3CCCN(C(=O)c4ccc(OC)cc4OC)CC3)n[nH]2)cc1	40µM*	?	?	?	i
Cc1ccc(C(=O)N2CCC(CCC(=O)N3CCN(c4ccccn4)CC3)CC2)cc1	?	i	-28%	?	20µM*
CCOC(=O)C1CCCN(C(=O)c2ccc3nc(-c4ccncc4)oc3c2)C1 (stereo not drawn)	45µM*	-2%	?	.	.
O=c1[nH]c(N2CCOCC2)nc2c1CCN(Cc1cc(Cl)ccc1F)CC2	?	i	?	2%	i
O=C(NCC1CC1)c1cn2cc(-c3ccccc3)sc2n1	100µM*	-15%[88.5 µM]	?	.	.
CC(=O)N1C[C@@H]2CCCN3CCC[C@@H]([C@H]23)[C@H]1CCCC(=O)NCc1ccc(C)o1	2%	i	-11%	-13%	i
COc1cccc(-c2cn3cc(C(=O)NCC4CC4)nc3s2)c1	71µM*	i	?	.	.
COC(=O)[C@@H]1Cc2ncn(Cc3ccc(OC)cc3)c2CN1S(=O)(=O)c1ccc(OC)cc1	-5%	-12%	?	2%	i
CC(=O)N1CCN(C(=O)C2CCN(c3nccc(Nc4ccccc4Cl)n3)CC2)CC1	?	i	?	.	.
CCN1c2cc(C(=O)NCCC3=CCCCC3)ccc2C(=O)N2CCCCC21 (stereo not drawn)	45µM*	i	?	-10%	i
COc1ccc(-c2noc([C@@H]3C[C@@H](O)CN3C3CCCCC3)n2)cc1	?	?	?	5%[70.6 µM]	71µM*
CNC(=O)c1cc(-c2cnn(C)c2C)cc2c1OCCN2Cc1cccnc1	-4%[172 µM]	2%[88.5 µM]	45µM*	1%[70.6 µM]	i
Cc1ccc2nc(C(C)NC(=O)c3cnc(-c4ccccn4)[nH]c3=O)[nH]c2c1 (stereo not drawn)	25µM*	?	?	-1%	i
CCOc1ccccc1CN1CCCCCCNC(=O)CC1c1ccccc1 (stereo not drawn)	32µM*	i	25µM*	-1%	i
CC(=O)N1CCC(N2C(=O)c3c(c(C)nn3-c3ccccc3)C2C(C)C)CC1 (stereo not drawn)	-20%	.	?	.	.
COc1ccc2cc(C(=O)N3CCC(Cc4ccc(C(=O)NC5CC5)cc4)CC3)[nH]c2c1	35µM*	i	28µM*	?	i
Cc1c(Cl)c(C(=O)N2CCCC(C)(Cc3ccc4c(c3)OCO4)C2)nn1C (stereo not drawn)	?	-7%	?	-23%	32µM*
